Screening data deposited in PubChem by National Center for Advancing Translational Sciences (NCATS).
PLK1 PBD block – qHTS for Inhibitors of PLK1-PDB (polo-like kinase 1 - polo-box domain): Primary Screen; Serine/threonine-protein kinase PLK1 (Homo sapiens), P53350; Plk1 PBD binding of FITC phosphopeptide, fluorescence polarization; 360,000 tested, 2.8% active; Potency, µM, actives largely listed as inhibitors; further: series mostly up to about 57 µM; nearly all actives have a fitted effect of over 65% in size
Target sequence (P53350 whole entry, looked up, the tested form may be a part): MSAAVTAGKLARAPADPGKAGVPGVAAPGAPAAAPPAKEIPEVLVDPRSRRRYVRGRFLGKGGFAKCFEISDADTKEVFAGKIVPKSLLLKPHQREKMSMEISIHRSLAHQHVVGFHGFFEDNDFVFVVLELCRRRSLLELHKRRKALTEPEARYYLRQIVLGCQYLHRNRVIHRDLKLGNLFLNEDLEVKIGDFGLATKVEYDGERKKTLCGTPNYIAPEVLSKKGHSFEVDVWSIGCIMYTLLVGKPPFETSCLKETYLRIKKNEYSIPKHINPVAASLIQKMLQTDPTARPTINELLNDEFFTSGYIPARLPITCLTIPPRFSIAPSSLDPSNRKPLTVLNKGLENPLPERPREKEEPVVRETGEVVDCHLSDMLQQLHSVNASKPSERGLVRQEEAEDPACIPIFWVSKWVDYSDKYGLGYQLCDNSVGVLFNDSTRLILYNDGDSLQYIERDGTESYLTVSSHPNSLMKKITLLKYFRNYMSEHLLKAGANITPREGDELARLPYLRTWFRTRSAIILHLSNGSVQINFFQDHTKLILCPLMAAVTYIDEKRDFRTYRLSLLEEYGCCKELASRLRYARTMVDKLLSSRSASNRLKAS
BAZ2B block – qHTS Assay for Inhibitors of BAZ2B; Bromodomain adjacent to zinc finger domain protein 2B (Homo sapiens), Q9UIF8; AlphaScreen BAZ2B-H3K14Ac peptide displacement; Potency, µM (highest dose often 114 µM), hits mostly inhibitors; 360,000 tested, 4.4% active; further: nearly all actives have a fitted effect of over 60% in size
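Complex of BAZ2B and biotin-H3K14Ac (50 nM apiece) forms over 30 min at RT, then faces library compounds up to 110 uM for another 30 min; AlphaScreen beads added, 20 min dark incubation, luminescence read.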
G9a block – qHTS Assay for Inhibitors of Histone Lysine Methyltransferase G9a. Potency, µM (doses to about 102 µM), most hits filed as inhibitors. 350,000 tested, 8.8% active. AID 504332, 2011. G9a H3K9 monomethylation, AlphaScreen, 2 h. Histone-lysine N-methyltransferase EHMT2 (Homo sapiens), Q96KQ7; further: nearly all actives have a fitted effect of over 75% in size
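AlphaScreen read-out: biotin-H3K9 peptide (500 nM) methylation by 20 nM enzyme with 20 uM SAM, 2 h at room temperature after 15 min compound preincubation; anti-monomethyl H3K9 antibody plus donor/acceptor beads, 10 min dark.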
JMJD2A Tudor – qHTS Assay for Inhibitors of JMJD2A-Tudor Domain. Potency, µM (titrated, usually from 114 µM), usual class: inhibitors. 390,000 tested, 4.4% active. AlphaScreen JMJD2A-Tudor / H3K4me3 peptide binding. AID 504339, 2011; further: nearly all actives have a fitted effect of over 50% in size
HP1b chromo inh – HTS for Inhibitors of HP1-beta Chromodomain Interactions with Methylated Histone Tails; AlphaScreen HP1-beta / biotin-H3K9me3 peptide binding; 390,000 tested, 0.56% active; Potency, µM (series often up to 114 µM), usual class: inhibitors; Chromobox protein homolog 1 (Homo sapiens), P83916; further: nearly all actives have a fitted effect of over 70% in size
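Compound inhibition of the preformed complex between 50 nM HP1-beta and 50 nM biotinylated H3K9me3 peptide was read by AlphaScreen. Buffer was PBS pH 7.4 with 0.01% Tween-20. Incubations ran 30 min at room temperature, with 10 ug/mL donor/acceptor beads.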
VDR inh – Inhibitors of the vitamin D receptor (VDR): qHTS; Vitamin D3 receptor (Homo sapiens), P11473; VDR-SRC2-3 peptide fluorescence polarization, 2 h; Potency, µM, hits mostly inhibitors; 400,000 tested, 0.93% active; AID 504847, 2011
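Inhibition of the VDR/SRC2-3 peptide interaction is quantified by fluorescence polarization. Compounds (23 nl, pintool) incubate with the reagents for 2 hours at ambient room temperature.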
Hits are given with their value; – = inactive; ? = inconclusive; · = no result given; [ ] = dose if it differs, or a comment. Only some compounds are listed: those with a hit (about 11% of all), similar ones and a draw of the others. The call rests on the fitted dose curve; in most records, active means well fitted curve in the direction sought with a large enough effect; inconclusive means small, poorly fitted or top-dose-only effect, or another doubt; inactive means no such curve, though single readings can be large; an effect the other way counts as inactive or inconclusive.

SMILES | PLK1 PBD block | BAZ2B block | G9a block | JMJD2A Tudor | HP1b chromo inh | VDR inh
CC1CCN(C(=O)C(C)OC(=O)CSc2ccc([N+](=O)[O-])cc2)CC1 (stereo unspecified) | 15µM | – | –[12.7 µM] | ? | – | ?
COc1ccccc1CN1CN(S(=O)(=O)c2ccccc2)c2nc3ccccc3nc21 | ? | – | 32µM | –[11.4 µM] | – | –
CCCc1nc2c(s1)CCc1onc(-c3ccc(Br)cc3)c1-2 | 15µM | · | · | – | – | ?
COc1ccccc1CNC(=O)C1CCN(c2nn3c(=O)cc(C)nc3s2)CC1 | · | – | – | – | – | –
CCOC(=O)c1c(Nc2cccc(C(=O)OC)c2)nnc(-c2ccccc2)c1-c1ccccc1 | · | ? | ? | – | – | –
O=C(O)C1SCCN1S(=O)(=O)c1ccc(N=NN2CCOCC2)cc1 (stereo unspecified) | – | – | ? | – | – | –
CC(=O)Nc1ccc(NC(=O)CCn2c(=S)oc3ccccc32)cc1 | – | – | – | – | – | –
O=C(CN1CCN(C(=O)C2CCCO2)CC1)Nc1cc(Cl)ccc1Cl (stereo unspecified) | – | – | – | – | – | –
COc1ccc2c([N+](=O)[O-])c(Cl)[nH]c2c1 | – | 79µM | 25µM | 56µM | ? | –
O=C(NC1CCCCCC1)c1ccc(Br)o1 | – | – | – | – | – | –
C/C(CC(=O)Nc1ccc(N(C)C)cc1)=N\NC(=O)c1ccccc1O | – | 35µM | 50µM | 56µM | – | –
O=C(Nc1ccc(N2CCCCC2)cc1)C(Cl)c1ccccc1 (stereo unspecified) | – | ? | ? | – | – | –
CCn1c(C2CC(=O)N(c3cc(C)cc(C)c3)C2)nc2ccccc21 (stereo unspecified) | – | – | – | – | – | –
CCN1CCN(c2cc(C)c3cc(NC(=O)c4ccncc4)ccc3n2)CC1 | – | – | ? | – | – | –
CCN(Cc1ccccc1)C(=O)Cn1c(=O)n(-c2ccc(Cl)cc2)c(=O)c2c(C)c(C(=O)N(C)C)sc21 | · | – | – | 13µM | – | –
C#CCN1C(=O)S/C(=C/C=C/c2ccc(N(C)C)cc2)C1=O | – | 10µM | 8.9µM | 25µM | 20µM | –
Cc1ccc(N=Nc2c(C)[nH]n(-c3ccccc3)c2=O)cc1Br | – | 13µM | 3.5µM | ? | – | –
NCc1ccccc1CC(=O)N[C@@H]1C(=O)N2C(C(=O)O)=C(CSc3nnnn3CC(=O)O)CS[C@@H]12 | · | · | –[21.5 µM] | · | · | –
O=C(CCN1C(=O)/C(=C/c2ccc(F)cc2)SC1=S)NCCc1cnc[nH]1 | ? | 18µM | 28µM | ? | – | ?
COCCN1C(=O)C(=O)/C(=C(/O)c2cccc(OC)c2)C1c1ccc(C)o1 (stereo unspecified) | – | – | –[12.7 µM] | ? | – | –
COC(=O)c1ccc(Nc2nc(-c3ccccc3Cl)nc3ccccc23)cc1 | · | – | – | – | – | –
Cc1cccc(N2CCN(C(=O)Cn3ncc4c5ccccc5n(C)c4c3=O)CC2)c1C | · | – | – | – | – | –
Cn1c(=O)n(C)c2cc([N+](=O)[O-])c(N3CCN(S(=O)(=O)c4ccc5ccccc5c4)CC3)cc21 | – | – | – | – | – | –
COc1cccc(C(=O)NC2=NC(c3ccccc3F)CC(=O)N2)c1 (stereo unspecified) | · | – | – | – | – | –
CCOC1=NC(=C(c2ccccc2)c2ccccc2)OC1=O | – | · | · | 25.1µM | – | –
NCCCCCc1nnc(SCC(N)=O)o1 | – | – | – | – | – | –
CCC(C)NC(=O)c1ccc2c(c1)S(=O)(=O)c1ccccc1C2=O (stereo unspecified) | – | – | 20µM | – | – | ?
COc1ccccc1CNc1nc2nc(C)c(Cl)c(=O)n2[nH]1 | – | – | 13µM | – | – | –
